Only some compounds are listed: those with a hit (about 3.7% of all), similar ones and a draw of the others.
TIM10 inh: growth inhibitors of TIM10 yeast strain. S. cerevisiae TIM10 strain growth, BacTiter-Glo luminescence, 24 h. inhibition, % at 10 µM. 1.4% of 330,000 active. AID 463195;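 active = inhibition of 40% or more at the single tested concentration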;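 note: wild-type TIM10 isogenic control strain grown at permissive 25 °C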
PfHsp90 yeast 2: growth inhibition of yeast expressing Plasmodium Hsp90; AID 504621; inhibition, % at 9.4 µM; 0.32% of 310,000 active; S. cerevisiae expressing PfHsp90, BacTiter-Glo ATP, 48 h; yeast lacking PDR1 and PDR3 efflux regulators;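 active = every replicate shows inhibition above about 80%, whatever the replicate mean, limit read from the data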;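 note: 0% = DMSO neutral controls and 100% = 20 µM radicicol positive controls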
tim23-1 inh: inhibits growth of tim23-1 mutant yeast. S. cerevisiae tim23-1 growth, BacTiter-Glo luminescence, 24 h. inhibition, % at 20 µM. 1.3% of 330,000 active. AID 463212;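 active = growth inhibition of the mutant yeast at or above 50%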;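 note: temperature-sensitive mutant grown at 25 °C; plate controls were DMSO-treated mutant yeast for no effect and medium wells lacking yeast for full effect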
NLRP3 yeast inh: inhibitors of NALP3 inflammasome in yeast; 0.39% of 330,000 active; inhibition, % at 10 µM; AID 2825; Yeast reconstituted NLRP3/ASC/caspase-1, beta-gal luminescence, 24 h;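 active = inhibition of 50% or more; inactive = inhibition below 50%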;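 note: plate controls were induced DMSO wells for no effect and uninduced yeast grown without galactose for full effect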
tim10-1 inh: inhibits growth of tim10-1 mutant yeast. S. cerevisiae tim10-1 ts strain growth, BacTiter-Glo, 24 h. 2.2% of 330,000 active. inhibition, % at 20 µM;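 active = inhibition of at least 40%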;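 note: mutant grown at 25 °C; 0% = DMSO wells with yeast and 100% = wells holding no yeast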
tim10-1 confirm: confirmation of tim10-1 mutant yeast growth inhibitors | S. cerevisiae tim10-1 ts strain growth, BacTiter-Glo, 24 h | 56% of 7,400 active | shares compounds with tim10-1 inh | inhibition, % at 20 µM | AID 463213;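 active = inhibition of yeast growth at or above a set limit in either of two repeat tests at 20 µM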;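 note: tim10-1 mutant grown at permissive 25 °C to find synthetic lethal compounds; 0% = DMSO yeast wells and 100% = medium wells without yeast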
tim10 confirm: confirmation of TIM10 yeast growth inhibitors; 63% of 4,600 active; inhibition, % at 10 µM; S. cerevisiae tim10 strain growth, BacTiter-Glo luminescence, 24 h; shares compounds with TIM10 inh;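 active = inhibition of yeast growth at or above a set limit in either of two replicates at 10 µM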;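 note: this counterscreen used the strain with wild-type TIM10; 0% = yeast with DMSO and 100% = medium wells lacking yeast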
Numbers without * were called inactive; ? = inconclusive; nt = no result shown.

SMILES	TIM10 inh	PfHsp90 yeast 2	tim23-1 inh	NLRP3 yeast inh	tim10-1 inh	tim10-1 confirm	tim10 confirm
Oc1ccccc1/C=N/Nc1cccc2cccnc12	50*	nt	38	31	41*	37*	35*
Cc1ccc2cccc(NC(=S)NC(=O)c3ccccc3)c2n1	42*	nt	17	11	43*	31*	43*
Cc1ccc(NC(=O)c2cc(NC(=O)c3ccco3)ccc2N2CCOCC2)cc1	33	21	46	14	26	nt	nt
Cc1ccc(-n2cccc2C(=S)N=P(N(C)C)(N(C)C)N(C)C)cc1	46*	4	26	42	41*	26	14
CCOc1cc(CNn2cnnc2SCC(=O)NC(C)(C)C)ccc1OCC(=O)NC(C)(C)C	12	-7	0	-4	1	nt	nt
Cc1ccc(NC(=O)c2sc3ncnc(N4CCN(c5ccccn5)CC4)c3c2C)c(C)c1	13	-9	34	7	48*	24	nt
CCCC(=O)Nc1cc(C)c(NC(=O)c2cccs2)cn1	1	22	16	3	-16	nt	nt
COc1ccccc1N1C(=O)c2ccc(C(=O)Nc3ccc(C(=O)O)cc3)cc2C1=O	2	3	8	16	-15	nt	nt
Cc1cc2c(c(/C=C/C(=O)c3ccccc3)c1)OC1(C=C2)Oc2ccccc2C(=O)N1C (stereo unspecified)	28	6	19	22	32	nt	nt
Oc1ccc(C(=S)N2CCN(c3cccc(Cl)c3)CC2)cc1	54*	-4	25	9	41*	53*	48*
Cc1cc([N+](=O)[O-])ccc1-c1ccc(C2Nc3ccccc3C(=O)N2O)o1 (stereo unspecified)	41*	?	42	9	53*	36*	20
Cc1csc(NC(C)c2nc3cc(Cl)c(N4CCCCC4)cc3n2CCOCCO)n1 (stereo unspecified)	11	6	20	9	12	nt	nt
CCOC(=O)C1CCN(S(=O)(=O)c2cccc(-c3cn4cccc(C)c4n3)c2)CC1	50*	-7	39	-5	55*	21	-29
S=c1[nH]nc(C2CCCCC2)n1/N=C/c1cccs1	41*	-11	38	24	43*	11	40*
COc1ccc2cc(C(=O)N3CCN(c4ccccc4F)CC3)[nH]c2c1	6	-27	21	16	23	nt	nt
CCOc1cccc(/C=N/NC(=O)c2ccc3c(c2)OCCO3)c1O	1	0	26	13	48*	-33	nt
CC(NC(=O)Cc1cccs1)C(c1cccs1)N1CCN(c2ccccc2F)CC1 (stereo unspecified)	31	0	32	-1	46*	37*	nt
CC1CN(S(=O)(=O)c2cc(C(=O)NCCCN3CCCC3=O)ccc2Cl)CC(C)O1 (stereo unspecified)	7	12	-8	12	-5	nt	nt
COc1ccc(NC(=O)N(C)C[C@H]2Oc3c(NC(=O)NC(C)C)cccc3C(=O)N([C@H](C)CO)C[C@@H]2C)cc1	-3	-1	7	8	21	nt	nt
COc1ccc(NC(=O)Nc2cccc(NC(C)=O)c2)c(OC)c1	8	6	5	19	5	nt	nt
O=c1[nH][nH]c(-c2ccccc2O)c1C(C[N+](=O)[O-])c1ccc(Cl)cc1Cl (stereo unspecified)	42*	0	37	16	55*	30*	-5
CC(=O)c1cccc(NC(=S)NCCC2=CCCCC2)c1	27	-20	21	6	40	28	nt
O=C(/C=C/c1cccs1)c1ccc(Br)cc1	17	1	13	18	6	nt	nt
O=C(Oc1ccc(=O)n(-c2ccccc2)n1)c1ccc(F)cc1	21	14	12	10	10	nt	nt
CCOC(=O)Cc1csc(NC(=S)NC(=O)c2ccccc2)n1	51*	-3	26	3	47*	30	35*
SMILES	TIM10 inh	PfHsp90 yeast 2	tim23-1 inh	NLRP3 yeast inh	tim10-1 inh	tim10-1 confirm	tim10 confirm
Cc1nc2nc[nH]n2c(=O)c1NC(=O)c1c(-c2ccccc2Cl)noc1C	-24	-3	-4	17	-15	nt	nt
O=C(COc1cccc(C(F)(F)F)c1)Nc1ccc(S(=O)(=O)N2CCCCC2)cc1	45*	-6	33	19	43*	49*	59*
C=CCNc1nc(-c2ccccn2)nnc1-c1ccccc1	46*	49	4	3	49*	41*	25
Cc1ccc(S(=O)(=O)N2CCN(CC(=O)Nc3ccc(N4CCOCC4)cc3)CC2)cc1C	4	-32	19	11	18	nt	nt
COc1ccc(CC(=O)NCC(C)(C)N2CCOCC2)cc1	-10	11	4	3	-5	nt	nt
COC(=O)C(=C/C(C)=C/c1cccnc1)C(=O)OC	50*	35	42	42	50*	41*	46*
Cc1cccc(N2CCN(C(=O)C3CCN(S(=O)(=O)c4cccc5cccnc45)CC3)CC2C)c1 (stereo unspecified)	18	-6	14	22	26	nt	nt
Cc1c(NS(=O)(=O)c2cc(C(=O)N3CCCC(C)C3)ccc2Cl)c(=O)n(-c2ccccc2)n1C (stereo unspecified)	-7	nt	1	8	-12	nt	nt
COc1ccc(/C=N/NC(=O)c2ccoc2C)cc1COc1c(C)cccc1C	42*	0	39	4	41*	30*	14
O=C(NCc1ccccc1CN1CCOCC1)c1ccc(-n2cccn2)cc1	1	11	26	19	20	nt	nt
Cc1ccc(C2Oc3ccccc3C3=C2C(c2cccs2)n2ncnc2N3)cc1 (stereo unspecified)	45*	-28	48	9	42*	26	16
Oc1ccccc1CN1CCC(C(O)(c2ccccc2)c2ccccc2)CC1	51*	22	19	11	43*	36*	41*
COCc1cc(CN(C)C(=O)C2CCC(=O)N(Cc3cccc(OC)c3)C2)[nH]n1 (stereo unspecified)	-6	13	-1	-5	-3	nt	nt
CCOC(=O)C1CCN(C(=O)c2ccc(OCC(=O)Nc3cccc(C(F)(F)F)c3)c(OC)c2)CC1	59*	1	46	16	55*	66*	63*
Cc1cccc(OCC(=O)Nc2ccc(S(=O)(=O)N3CCCC3)cc2)c1	45*	-23	25	2	44*	37*	47*
CCCCc1ccc(NC(=S)N2CCCC(C)C2)cc1 (stereo unspecified)	45*	12	36	22	43*	29	31*
Cn1c(SCCOc2ccccc2Cl)nnc1-c1cccs1	51*	-17	39	39	51*	40*	51*
Oc1cc(-c2ccncc2)cc2cccnc12	-32	7	39	34	4	nt	nt
CCOC(=O)C(C(=O)OCC)C(Nc1ccccc1)c1ccccc1 (stereo unspecified)	43*	-12	37	31	61*	50*	-19
